# Measurements reported in PubChem BioAssay AID434989 (The Scripps Research Institute Molecular Screening Center, 2010).
# Out of some 330,000 compounds screened, about 1,400 (0.42%) were called active. The sample holds actives, similar compounds and a random draw of the others, so the mix is not that of the screen. Unmarked numbers belong to inactive results.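 How the source made its calls: active means inhibition above its plate's threshold, mean inhibition of all tested compounds on the plate plus 3 SD (cut at about 37% in these data); inactive means the rest.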
# Biological target: Orexin/Hypocretin receptor type 1 (Homo sapiens) (UniProt O43613)
# Assay: OX1R (HCRTR1) antagonists, primary screen, fluorescence, CHO/OX1R cells, Fluo-8 calcium, orexin A (AID 434989);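 further: 0% = orexin A challenge wells and 100% = SB-334867-A antagonist wells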
# Conditions: Fluo-8 calcium fluorescence, at 5 µM, active compounds read high
# Chain of Orexin/Hypocretin receptor type 1 (Homo sapiens) (O43613 whole entry, looked up): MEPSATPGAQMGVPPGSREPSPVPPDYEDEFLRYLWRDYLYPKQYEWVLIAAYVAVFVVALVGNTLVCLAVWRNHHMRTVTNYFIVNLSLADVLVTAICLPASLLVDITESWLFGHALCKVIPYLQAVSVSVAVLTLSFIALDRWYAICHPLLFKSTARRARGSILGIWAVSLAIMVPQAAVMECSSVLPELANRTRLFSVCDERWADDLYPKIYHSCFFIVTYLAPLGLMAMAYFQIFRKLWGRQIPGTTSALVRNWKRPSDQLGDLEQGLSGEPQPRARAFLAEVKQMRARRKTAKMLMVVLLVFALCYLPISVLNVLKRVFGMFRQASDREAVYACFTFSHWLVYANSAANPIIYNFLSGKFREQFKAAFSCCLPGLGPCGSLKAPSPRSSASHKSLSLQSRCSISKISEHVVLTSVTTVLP
row,SMILES,inhibition
1,S=c1[nH]nc(-c2cc(-c3ccccc3)n[nH]2)n1/N=C/c1c2ccccc2cc2ccccc12,44.8% (active)
2,Oc1cccc(/C=N/Nc2ccc(Cl)nn2)c1O,-18.9%
3,COC(=O)Cn1cc(/C=C/[N+](=O)[O-])c2ccccc21,-4.68%
4,COc1ccc(C(=O)C(C)OC(=O)c2cccc(S(=O)(=O)Nc3c(C)n(C)n(-c4ccccc4)c3=O)c2)cc1 (stereo unspecified),-5.98%
5,CC(=O)N1c2ccc(S(=O)(=O)N3CCCC(C(=O)Nc4cccc(Cl)c4)C3)cc2CC1C (stereo unspecified),0.09%
6,Cc1cc(N2CCCC2)ccc1NC(=O)COc1ccc(Cl)cc1,23.4%
7,CN(C(=O)CN(CCO)CC(=O)N(C)C(C)(C)Cc1ccccc1)C(C)(C)Cc1ccccc1,68.2% (active)
8,CN(CC(=O)Nc1ccc(OC(F)F)cc1)S(=O)(=O)/C=C/c1ccccc1,-20%
9,N#CC(=C1CCCC1)c1nc(-c2ccc(Cl)cc2)cs1,-23.8%
10,COc1cc(OC)c(C(=O)NNC(=O)c2ccccc2-n2cccc2)cc1OC,-4.23%
11,COc1ccc(CNC(=O)CNC(=O)c2sc3ccccc3c2Cl)cc1OC,-23.5%
12,Cc1nn(C)cc1N1C(=O)c2cccc3c(N)ccc(c23)C1=O,38.4% (active)
13,COc1ccc(N2C(=O)c3cccc4cccc(c34)C2=O)nn1,-17.9%
14,COc1ccc(Nc2ccc([N+](=O)[O-])cn2)cn1,-22.9%
15,C=CCn1c(SCC(=O)NCc2ccccc2)nnc1-c1cc(Br)ccc1O,-7.43%
16,O=C(NC(Nc1nc2ccc([N+](=O)[O-])cc2s1)(C(F)(F)F)C(F)(F)F)c1ccccc1,59.4% (active)
17,O=C(CC(O)(C(F)(F)F)C(F)(F)F)Nc1ccc(Cl)c(Cl)c1,62.6% (active)
18,C[C@H](CO)N1C[C@H](C)[C@@H](CN(C)Cc2ccc(-c3ccccc3)cc2)Oc2ccc(NC(=O)Cn3cnnn3)cc2C1=O,-7.92%
19,COc1ccc(S(=O)(=O)Nc2cccc3c2O[C@H](CN(C)S(=O)(=O)c2ccc(OC)cc2)[C@@H](C)CN([C@H](C)CO)C3=O)cc1,-20.8%
20,CCN(CC)S(=O)(=O)c1ccc(N2CCCC2)c(NC(=O)c2ccc([N+](=O)[O-])o2)c1,25.1%
21,COC(=O)c1cccc(NC(=O)c2cccc(N3C(=O)CCC3=O)c2)c1,13.2%

row,SMILES,inhibition
1,O=C(CN1C(=O)NC2(CCOc3ccccc32)C1=O)Nc1cccc([N+](=O)[O-])c1 (stereo unspecified),-4.96%
2,Oc1c(Cl)cc(Cl)c(Cl)c1Cc1c(O)c(Cl)cc(Cl)c1Cl,42.3% (active)
3,COc1ccc(NC(=O)/C(Cl)=C(/Cl)S(=O)Cc2ccc(C)cc2)cn1 (stereo unspecified),47.5% (active)
4,Cn1nnnc1SCC(=O)Nc1nc2ccccc2s1,-5.36%
5,COc1cccc(C(=O)OCC(=O)c2[nH]c(C)c(C(C)=O)c2C)c1,11%
6,Cc1cc(-c2ccc(C)c(S(=O)(=O)NCCCN(Cc3ccccc3)C(C)C)c2)on1,-45.5%
7,O=C(NCC(=O)N1CCCC(C(F)(F)F)C1)c1ccccc1F (stereo unspecified),0.97%
8,Cc1c(NC(=O)C(C)OC(=O)c2ccccc2O)c(=O)n(-c2ccccc2)n1C (stereo unspecified),-6.55%
9,COc1ccc2sc(-c3ccc(N(C)C)cc3)c(C#CCO)c2c1,61% (active)
10,Cc1ccccc1OCC(=O)Nc1ccc2c(c1)ncn2C,-11.8%
11,O=C(COC(=O)/C=C/c1cccc(Cl)c1)NCc1cccs1,-21.7%
12,CN(C(=O)COC(=O)Cc1ccccc1[N+](=O)[O-])C1CCS(=O)(=O)C1 (stereo unspecified),1.38%
13,C=CCC[C@H](Cc1ccc(F)cc1)C(=O)OC[C@H](C)NC(=O)[C@H](CC=C)CC(=O)N(CCO)Cc1ccccc1,6.31%
14,COc1cc(OC)cc(C(=O)NC(C(=O)N2CCC2)C(C)C)c1 (stereo unspecified),-9.6%
15,CCOC(=O)C1CCN(c2ncnc3c2oc2ccc(Br)cc23)CC1,-11.1%
16,CN1C(=O)c2cccc3c(N)ccc(c23)C1=O,41.1% (active)
17,CCN(CC)CCCNC(=O)CCc1ccccc1,-15%
18,CCNC(=O)N(CC)C[C@H]1N[C@@](CC)(C(=O)OC)[C@H]2C(=O)N(Cc3ccccc3)C(=O)[C@@H]12,4.29%
19,CCN(C[C@H]1N[C@@](CC)(C(=O)OC)[C@H]2C(=O)N(Cc3ccccc3)C(=O)[C@@H]12)S(=O)(=O)c1ccccc1,-23.9%
20,O=C1/C(=C\c2ccsc2)NC(=S)N1c1ccccc1,-19.5%
